In PubChem BioAssay:
Activity calls are given as the source filed them.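 Rule for the calls, unless noted: active = NADPH fluorescence slope more negative than the mean of all samples by about 3 SD, 99.7% confidence; inactive = the rest.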

Columns and labels:
[1] = inhibitors of TNFa-induced NFkB p65 translocation, primary screen, imaging, HUVEC, MLSMR starter and 10KST1 sets (AID 438;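 active = inhibition above 20% together with a positive visual image hit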;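 note: compound added about 3h40 before a 20 min TNFalpha stimulation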;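 for inhibition: signal is the nuclear over cytoplasmic p65 intensity ratio per well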); conditions: HUVEC TNFa-induced p65 nuclear translocation; cell count: measured here: nuclei count (cytotoxicity indicator), at 2.08 µM; inhibition: at 2 µM, stronger effect = higher value, 0% TNFa-plus-vehicle, 100% no-TNFa wells
[2] = reduction of polyQ htt aggregates in cells – imaging, exon1htt(103Q)mCFP cells, high-content imaging, primary screen (AID 483;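 active = visual image review flags a hit and inhibition of aggregation exceeds 20%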;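 note: compound exposure lasted 3 days before fixation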;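 for nuclei count: percent of the per-plate median nuclei count of sample wells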); conditions: exon1htt(103Q)mCFP cell line, aggregate imaging, at 2 µM; inhibition of aggregation: stronger effect = higher value; nuclei count: measured here: cell count, toxicity
[3] = endothelial E-selectin expression blockers – imaging, HUVEC, immunofluorescence, MLSMR starter and 10KST1 sets, primary screen (AID 487;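 active = visually confirmed hit in the image check and inhibition above 20%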;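 for inhibition: signal is fraction of cell area covered by stained E-selectin grains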;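 for nuclei count: 100% = median nuclei count of all wells on the same plate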); conditions: HUVEC TNFalpha-induced E-selectin immunofluorescence imaging, at 2 µM; inhibition: stronger effect = higher value; nuclei count: measured here: cell number, toxicity
[4] = target: Voltage-gated potassium channel subunit beta-2 (Rattus norvegicus) (UniProt P62483); assay: inhibitors of rat Kvbeta2 reductase activity – biochemical, NADPH fluorescence, primary screen (AID 622;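 active = fluorescence slope higher than the sample average by over 3 SD, cut at about -0.22 in these data, passing the limit was not always enough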;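 note: slope of raw intensity against log time taken from 70 to 1610 s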); conditions: recombinant KvBeta, 4-cyanobenzaldehyde reduction, at 10 µM, stronger effect = higher value
Voltage-gated potassium channel subunit beta-2 (Rattus norvegicus), sequence (P62483 whole entry, looked up): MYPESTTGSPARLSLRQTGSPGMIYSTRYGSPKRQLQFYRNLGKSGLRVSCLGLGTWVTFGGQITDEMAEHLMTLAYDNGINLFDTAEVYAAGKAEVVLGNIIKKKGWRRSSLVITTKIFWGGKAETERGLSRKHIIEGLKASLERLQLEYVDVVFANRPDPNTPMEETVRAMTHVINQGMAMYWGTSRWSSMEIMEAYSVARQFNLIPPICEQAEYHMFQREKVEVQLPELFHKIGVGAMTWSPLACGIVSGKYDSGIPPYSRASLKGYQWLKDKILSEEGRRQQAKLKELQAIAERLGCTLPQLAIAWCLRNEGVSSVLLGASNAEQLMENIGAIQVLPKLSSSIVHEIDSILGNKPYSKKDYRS

[5] = target: Voltage-gated potassium channel subunit beta-2 (Rattus norvegicus) (UniProt P62483); assay: enhancers of rat Kvbeta2 NADPH turnover – biochemical, NADPH fluorescence, primary screen (AID 623); conditions: Recombinant KvBeta, NADPH fluorescence decrease slope, 10 min; at 10 µM; stronger effect = lower value;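 note: fluorescence intensity change per second fitted from 20 to 320 s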
[6] = target: Alpha-2C adrenergic receptor (Homo sapiens) (UniProt P18825); assay: compounds altering alpha2C-coupled GIRK flux – cell-based, HEK293 alpha2C/GIRK1/2, thallium flux, primary screen (AID 624;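 active = fluorescence slope after compound addition differing from the mean of all screened samples at 99.7% confidence, in either direction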;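 note: slope of fluorescence ratio to pre-addition baseline per second over 15 to 24 s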); conditions: thallium flux BTC fluorescence, at 10 µM, actives lie on both sides
Alpha-2C adrenergic receptor (Homo sapiens), sequence (P18825 whole entry, looked up): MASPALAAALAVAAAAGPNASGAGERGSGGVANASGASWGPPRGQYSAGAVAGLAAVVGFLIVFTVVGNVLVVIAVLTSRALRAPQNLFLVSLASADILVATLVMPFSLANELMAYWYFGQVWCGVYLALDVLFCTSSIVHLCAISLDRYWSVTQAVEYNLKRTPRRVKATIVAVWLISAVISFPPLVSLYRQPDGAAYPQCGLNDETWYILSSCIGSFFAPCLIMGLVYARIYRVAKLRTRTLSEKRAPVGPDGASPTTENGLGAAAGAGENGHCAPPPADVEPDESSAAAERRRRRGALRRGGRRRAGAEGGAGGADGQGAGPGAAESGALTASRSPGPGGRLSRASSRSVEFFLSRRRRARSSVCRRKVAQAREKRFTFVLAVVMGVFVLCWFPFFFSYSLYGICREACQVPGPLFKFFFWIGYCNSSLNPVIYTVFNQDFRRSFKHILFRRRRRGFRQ

[7] = blockers of RIG-like receptor reporter activation – cell-based, Sendai virus stimulus, luciferase, 10K MLSCN set, TLR/RLR signaling modifier project, primary screen (AID 602276;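 active = inhibition at or above 50% at 10 µM; inactive = inhibition below 50%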;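 note: firefly luciferase from ISG56 promoter only with Renilla not read in this screen; 0% = Sendai virus plus DMSO and 100% = medium plus DMSO without virus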); conditions: HEK293 RL24 IRF3 luciferase reporter, at 10 µM, stronger effect = higher value
[8] = TLR3 IRF3 reporter activation blockers – cell-based, poly I:C stimulus, luciferase, 10K MLSCN set, primary screen (AID 602277;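 active = inhibition of the reporter signal at or above 50%; inactive = inhibition below 50%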); conditions: HEK293-TLR3 RL24 IRF3 luciferase reporter, at 10 µM, stronger effect = higher value

Row | Structure (SMILES) | cell count [1] | inhibition [1] | inhibition of aggregation [2] | nuclei count [2] [%] | inhibition [3] | nuclei count [3] [%] | fluorescence slope [4] | NADPH fluorescence slope [5] | slope [6] | inhibition [7] | inhibition [8]
1 | CCCCOC(=O)n1c(SCC(=O)N(CC)CC)nc2ccccc21 | 307 | 5.3% (inactive) | 1.4% (inactive) | 107 | 10% (inactive) | 106 | -0.585 (inactive) | -3.7e-07 (inactive) | 0.00671 (inactive) | -15.8% (inactive) | -54.6% (inactive)
2 | Nn1c(SCC(=O)NC2CCCCC2)nnc1-c1ccc(Cl)cc1 | 376 | 0.7% (inactive) | -1.9% (inactive) | 106 | -114% (inactive) | 108 | -0.472 (inactive) | 6.9e-06 (inactive) | 0.00502 (inactive) | 14.6% (inactive) | 19% (inactive)
3 | Fc1cccc(Cl)c1Cn1nnc2c(NCc3ccccn3)ncnc21 | 716 | -10.5% (inactive) | 15.5% (inactive) | 120 | -26.6% (inactive) | 108 | -0.514 (inactive) | -6.7e-05 (inactive) | 0.0046 (inactive) | 6.08% (inactive) | 9.56% (inactive)
4 | Cc1c(NC(=O)C2(c3ccccc3)CCOCC2)c(=O)n(-c2ccccc2)n1C | 552 | 11.5% (inactive) | 9.2% (inactive) | 90.5 | 25.9% (inactive) | 130 | -0.435 (inactive) | 2.3e-05 (inactive) | 0.00624 (inactive) | 0.891% (inactive) | 9.22% (inactive)
5 | O=C(NCCN1C(=O)C2C3C=CC(C3)C2C1=O)N1CCCCC1 (stereo not drawn) | 584 | -7.6% (inactive) | 0.9% (inactive) | 104 | 3.5% (inactive) | 99.5 | -0.604 (inactive) | -3.7e-05 (inactive) | 0.00723 (inactive) | -6.07% (inactive) | 20.6% (inactive)
6 | Clc1ccc(Nc2ncnc3c2cnn3-c2ccccc2)cc1 | 703 | 0% (inactive) | 19% (inactive) | 95.2 | -14.4% (inactive) | 105 | -0.496 (inactive) | -1.9e-05 (inactive) | 0.0059 (inactive) | -24% (inactive) | -67.8% (inactive)
7 | COc1ccc(N2CCN(CCCNC(=O)C3CCCN(S(=O)(=O)c4cnc[nH]4)C3)CC2)cc1 (stereo not drawn) | 604 | 33.9% (active) | -29.9% (inactive) | 89.3 | -87.7% (inactive) | 122 | -0.537 (inactive) | -5.9e-06 (inactive) | 0.0058 (inactive) | -10.4% (inactive) | 17.4% (inactive)
8 | Cc1ccc2nc(-c3ccc4c(c3)OCCO4)cc(C(=O)O)c2c1 | 337 | -10.3% (inactive) | -4.5% (inactive) | 111 | 30.4% (inactive) | 89.9 | -0.299 (inactive) | -4e-05 (inactive) | 0.00454 (inactive) | -13.7% (inactive) | 98.1% (active)
9 | O=S(=O)(c1ccccc1)N(Cc1nc(-c2ccccc2)no1)C1CCCCC1 | 446 | 2% (inactive) | 5.6% (inactive) | 76.3 | -57.4% (inactive) | 96.2 | -0.461 (inactive) | -1.2e-05 (inactive) | 0.00919 (inactive) | 16.6% (inactive) | 30.8% (inactive)
10 | CC(=O)C1=C(C)NC(SCSc2ccccc2)=C(C#N)C1c1cccnc1 (stereo not drawn) | 472 | -0.5% (inactive) | -6.8% (inactive) | 87.9 | -33% (inactive) | 121 | -0.475 (inactive) | -3e-05 (inactive) | 0.00661 (inactive) | 1.86% (inactive) | 0.63% (inactive)
11 | CCCCSc1nnc([C@H](C)NC(=O)OC(C)(C)C)o1 | 345 | 0.2% (inactive) | -2.7% (inactive) | 104 | -34.4% (inactive) | 112 | -0.266 (inactive) | -2.9e-05 (inactive) | 0.00436 (inactive) | 11.6% (inactive) | 14.8% (inactive)
12 | CC(=O)Nc1c(-c2ccc(F)cc2)nc2ccccn12 | 516 | -4.7% (inactive) | 16.5% (inactive) | 104 | -6.5% (inactive) | 88 | -0.551 (inactive) | 9e-06 (inactive) | 0.00637 (inactive) | 11.8% (inactive) | 4.82% (inactive)
13 | Cc1ccc(-c2cc(C(=O)Nc3cc(C)on3)c3ccccc3n2)c(C)c1 | 688 | 1.1% (inactive) | 11.6% (inactive) | 111 | -17.5% (inactive) | 115 | -0.543 (inactive) | -4.3e-05 (inactive) | 0.00596 (inactive) | 10.5% (inactive) | 38.8% (inactive)
14 | O=C(NC(C(=O)c1ccccc1)N1CCOCC1)c1cccs1 (stereo not drawn) | 629 | -14.3% (inactive) | 19.4% (inactive) | 72.3 | -2.1% (inactive) | 101 | -0.311 (inactive) | -5.7e-05 (inactive) | 0.00609 (inactive) | -18.2% (inactive) | -23.5% (inactive)
15 | O=C(Nc1ccon1)c1csc2c1CCCC2 | 332 | 1.2% (inactive) | -60% (inactive) | 104 | -52.8% (inactive) | 107 | -0.396 (inactive) | -5.9e-05 (inactive) | 0.00515 (inactive) | -0.246% (inactive) | 11.9% (inactive)
16 | O=C(NCc1cccnc1)c1ccc2c(c1)OCO2 | 415 | 10.5% (inactive) | -7.2% (inactive) | 103 | 4.1% (inactive) | 110 | -0.53 (inactive) | 3.1e-05 (inactive) | 0.00534 (inactive) | -28.8% (inactive) | -20% (inactive)
17 | COc1ccccc1NC(=O)N1CCN(c2ccccc2F)CC1 | 209 | 2.5% (inactive) | -10.6% (inactive) | 99.1 | -100% (inactive) | 102 | -0.388 (inactive) | -3.6e-05 (inactive) | 0.00564 (inactive) | 11.9% (inactive) | -4.11% (inactive)
18 | CC(C)(C)SCCNC(=O)CSc1ccccc1 | 636 | -11% (inactive) | 8.5% (inactive) | 93 | -42.9% (inactive) | 78.7 | -0.586 (inactive) | -2.1e-05 (inactive) | 0.00555 (inactive) | -20.5% (inactive) | -23.4% (inactive)
19 | Nc1nc(N2CCCCC2)nc(N(c2ccccc2)c2ccccc2)n1 | 710 | -2.9% (inactive) | 23.2% (inactive) | 88 | -33% (inactive) | 91.6 | -0.544 (inactive) | -5.4e-05 (inactive) | 0.00708 (inactive) | 10.2% (inactive) | 34.4% (inactive)
20 | O=C1c2ccccc2C(=O)N1C/C=C/c1ccccc1 | 320 | 6.3% (inactive) | -5.9% (inactive) | 98.3 | -3.5% (inactive) | 112 | -0.495 (inactive) | -5.2e-05 (inactive) | 0.0051 (inactive) | 21.6% (inactive) | 25.4% (inactive)
21 | O=C(CCn1c(=S)[nH]c2ccccc2c1=O)NCC1CCCO1 (stereo not drawn) | 491 | 9.4% (inactive) | 6% (inactive) | 99.2 | 8% (inactive) | 109 | -0.622 (inactive) | -8.8e-06 (inactive) | 0.0038 (inactive) | 8.18% (inactive) | 2.45% (inactive)
22 | CCOC(=O)C1CCCN(C(=O)c2cn(C)c(=O)c3cc(OC)c(OC)cc23)C1 (stereo not drawn) | 746 | -16.1% (inactive) | -3.6% (inactive) | 110 | 0.3% (inactive) | 110 | -0.468 (inactive) | -1e-06 (inactive) | 0.00726 (inactive) | 6.66% (inactive) | 15.1% (inactive)
23 | COc1ccccc1CNC(=O)C1CCCN(S(=O)(=O)c2cccc3cccnc23)C1 (stereo not drawn) | 783 | -5.1% (inactive) | -33.4% (inactive) | 102 | -38.9% (inactive) | 108 | -0.592 (inactive) | -5.8e-05 (inactive) | 0.00706 (inactive) | 3.46% (inactive) | 26.9% (inactive)
24 | COc1ccc(C(C(C(=O)c2ccco2)N2CCOCC2)N2CCOCC2)cc1 (stereo not drawn) | 534 | 5.4% (inactive) | 2.2% (inactive) | 87.8 | 57.2% (inactive) | 91.5 | -0.401 (inactive) | 1.7e-05 (inactive) | 0.0056 (inactive) | 2.32% (inactive) | -5.02% (inactive)
25 | CC1(C)Cc2ccccc2C(N)=C1C#N | 331 | -0.8% (inactive) | 35.2% (active) | 71.1 | 9.4% (inactive) | 102 | -0.479 (inactive) | 2e-05 (inactive) | 0.00508 (inactive) | -11.4% (inactive) | -26.4% (inactive)
26 | CN1C(=O)C(CC(=O)N2CCN(C(c3ccccc3)c3ccccc3)CC2)N(C)C1=O (stereo not drawn) | 281 | -2.3% (inactive) | 9.8% (inactive) | 97.2 | 20.6% (inactive) | 118 | -0.288 (inactive) | 5.9e-06 (inactive) | 0.00745 (inactive) | 1.7% (inactive) | 22.8% (inactive)
27 | Cc1oc(-c2ccc(Cl)cc2)nc1CS(=O)CC(=O)NCCCN(C)C1CCCCC1 (stereo not drawn) | 584 | 3.8% (inactive) | -6.2% (inactive) | 94.6 | -47% (inactive) | 127 | -0.603 (inactive) | 1.3e-05 (inactive) | 0.00462 (inactive) | 15.7% (inactive) | 30.4% (inactive)
28 | COc1ccc(OC)c(S(=O)(=O)N2CCC(C(=O)NCC3CCCO3)CC2)c1 (stereo not drawn) | 268 | 1.3% (inactive) | 10.7% (inactive) | 100 | -34.4% (inactive) | 115 | -0.352 (inactive) | 2.2e-05 (inactive) | 0.00611 (inactive) | 14.9% (inactive) | 20.2% (inactive)
